PubChem BioAssay (NCI)
The panel holds about 83,000 compounds, 20% with a hit somewhere; the sample as a whole holds those more often.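 In brief: 96-well plates, 48 h treatment, single concentration, percent growth endpoint.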 Unmarked numbers belong to inactive results. Activity calls are given as the source filed them. How the source made its calls: active means growth percent below 10; inactive means the rest.

These compounds were tested on UACC-62 melanoma (assay: NCI-60 one-dose screen, 48 h (100 = growth as untreated, 0 = no growth, -100 = all killed)). Conditions: 10 µM unless noted.

Row | Compound | growth
1 | C=C1C(=O)O[C@H]2[C@H]1CC/C(COC(=O)NCCc1cccc(OC)c1)=C\CC[C@@]1(C)O[C@@H]21 | 22.8%
2 | COc1ccccc1OCC(=O)Nc1sc2c(c1C(N)=O)CCC2 | 49.7%
3 | CCc1c(C(=O)Nc2ccc3ccccc3c2)[nH]c(C)c1C(C)=O | 87.2%
4 | CCC(=O)Oc1ccc2c(c1)CC[C@@H]1[C@@H]2CC[C@]2(C)C[C@H](OC(=O)CC)C[C@@H]12 | 49.1%
5 | COC(=O)CCCCN=Cc1c(O)c(O)c(C(C)C)c2cc(C)c(-c3c(C)cc4c(C(C)C)c(O)c(O)c(C=NCCCCC(=O)OC)c4c3O)c(O)c12 | 33.5%
6 | COc1ccc2c(c1)C(C)Cc1c(N(C)C)ncnc1N2C (stereo not drawn) | 27.6%
7 | Cc1ccc(S(=O)(=O)OCC(=O)Nc2ccc(C(=O)O)c(O)c2)cc1 | 99.9%
8 | O=C(O)c1ccc(-n2cc(CNc3ccc(C(F)(F)F)cc3)c(-c3ccccc3)n2)cc1 | 72.9%
9 | Cc1cc(C(=O)CSc2nc3ccccc3c(=O)[nH]2)c(C)n1C | 90.5%
10 | CC/C=C\C[C@H](O)C/C=C1/C(=O)C(Cl)=C[C@@H]1C/C=C\CCCC(=O)OC | -57% (active)
11 | CCSc1nnc(Nc2ccc(C(C)C)cc2)s1 | 78.1%
12 | Cc1ccc2nc(-c3c(N)n[nH]c3CCCO)[nH]c(=O)c2c1 | 100%
13 | COc1cc(C(=O)N2CCN(C(=O)c3ccco3)CC2)c(N)cc1OCc1ccccc1 | 93.8%
14 | O=C(Nc1cccc(Cl)c1)c1cc([N+](=O)[O-])ccc1O | 18%
15 | O=C(CNC(=O)c1cccc2ccccc12)Nc1ccccc1Oc1ccccc1 | 21.3%
16 | Nc1cccc2c1CN(C1CCC(=O)NC1=O)C2=O (stereo not drawn) | 114%
17 | Nc1ccc(S(=O)(=O)c2ccc(Cl)cc2)cc1 | 85.8%
18 | CNC(=O)c1cc(Oc2ccc3c(c2)sc2nc(-c4ccc(Cl)cc4)cn23)ccn1 | 85.1%
19 | Cc1cc(C)c2c(=O)[nH]c(SCC(=O)Nc3cccc(S(=O)(=O)N(C)C)c3)nc2n1 | 98.3%
20 | CSc1ccccc1C#C/C=C\C#Cc1ccccc1N1CCCC1=O | 34.4%

Row | Compound | growth
21 | O=S(=O)(NCCCNc1cc(-c2cn(-c3ccccc3)nc2-c2cccc(O)c2)ccn1)c1ccc(Cl)cc1 | 17.1%
22 | CC(=O)Oc1cccc(OC(C)=O)c1OC(C)=O | 96.8%
23 | C=C1C(=O)O[C@H]2[C@H]1CC/C(COC(=O)NCCc1ccc(Br)cc1)=C\CC[C@@]1(C)O[C@@H]21 | -54.3% (active)
24 | O=S=Nc1ccc([N+](=O)[O-])cc1 | 73%
25 | COc1ccc(N=C2NN=C(c3ccc(F)cc3)CS2)cc1OC | 86.6%
26 | NC(C(=O)O)C(O)c1ccc(OCc2ccccc2)c(OCc2ccccc2)c1 (stereo not drawn) | 97.8%
27 | CC/C=C\C[C@H]1C/C=C2/C(=O)C(Cl)=C[C@@H]2C/C=C\CCCC(=O)O1 | -53.1% (active)
28 | Cc1sc2nc(CSc3nnc(-c4ccco4)o3)[nH]c(=O)c2c1C | 108%
29 | O=S(=O)(NCCCNc1cc(-c2cn(-c3ccccc3)nc2-c2cccc(O)c2)ccn1)c1cccc2ccccc12 | 34.5%
30 | CN(C)c1nc(N)c(N=O)c(N)n1 | 103%
31 | O=C1NC(Cc2c[nH]c3ccccc23)C(=O)N1Cc1ccc(Cl)cc1 (stereo not drawn) | 86.1%
32 | COC(=O)c1ccc(C)cc1 | 106%
33 | COC(=O)CCCCCN=Cc1c(O)c(O)c(C(C)C)c2cc(C)c(-c3c(C)cc4c(C(C)C)c(O)c(O)c(C=NCCCCCC(=O)OC)c4c3O)c(O)c12 | 25%
34 | O=S(=O)(NCCCNc1nccc(-c2c(-c3ccc(F)c(O)c3)nc3sccn23)n1)c1ccc(Cl)cc1 | 6.74% (active)
35 | COc1ncc(-c2ccc3ncnc(Nc4cccc(Cl)c4)c3c2)cc1N(S(C)(=O)=O)S(C)(=O)=O | 58.1%
36 | CC(Br)C(O)c1cc2c(cc1Br)OCO2 (stereo not drawn) | 98.9%
37 | O=S(=O)(NCCCNc1cc(-c2cn(-c3ccccc3)nc2-c2cccc(O)c2)ccn1)c1ccc(Br)cc1 | -5.16% (active)
38 | COc1ccc2c(c1)NC(=O)CN2c1nc(C)nc2ccccc12 | 35.7%
39 | NC(=O)c1c(NC(=O)c2ccc3c(c2)OCO3)sc2c1CCC(=O)C2 | -37.8% (active)

The compounds below were run on LOX IMVI melanoma in the same assay as above. Conditions: 10 µM unless noted.

Row | Compound | growth
40 | C=C1C(=O)O[C@H]2[C@H]1CC/C(COC(=O)NCCc1cccc(OC)c1)=C\CC[C@@]1(C)O[C@@H]21 | 3% (active)
41 | COc1ccccc1OCC(=O)Nc1sc2c(c1C(N)=O)CCC2 | 50.5%
42 | CCc1c(C(=O)Nc2ccc3ccccc3c2)[nH]c(C)c1C(C)=O | 96.3%
43 | CCC(=O)Oc1ccc2c(c1)CC[C@@H]1[C@@H]2CC[C@]2(C)C[C@H](OC(=O)CC)C[C@@H]12 | 76.8%
44 | COC(=O)CCCCN=Cc1c(O)c(O)c(C(C)C)c2cc(C)c(-c3c(C)cc4c(C(C)C)c(O)c(O)c(C=NCCCCC(=O)OC)c4c3O)c(O)c12 | 17.4%
45 | COc1ccc2c(c1)C(C)Cc1c(N(C)C)ncnc1N2C (stereo not drawn) | 42.4%
46 | Cc1ccc(S(=O)(=O)OCC(=O)Nc2ccc(C(=O)O)c(O)c2)cc1 | 78.5%
47 | O=C(O)c1ccc(-n2cc(CNc3ccc(C(F)(F)F)cc3)c(-c3ccccc3)n2)cc1 | 89.2%
48 | Cc1cc(C(=O)CSc2nc3ccccc3c(=O)[nH]2)c(C)n1C | 94.7%
49 | CC/C=C\C[C@H](O)C/C=C1/C(=O)C(Cl)=C[C@@H]1C/C=C\CCCC(=O)OC | -89.9% (active)
50 | CCSc1nnc(Nc2ccc(C(C)C)cc2)s1 | 82.5%
51 | Cc1ccc2nc(-c3c(N)n[nH]c3CCCO)[nH]c(=O)c2c1 | 101%
52 | COc1cc(C(=O)N2CCN(C(=O)c3ccco3)CC2)c(N)cc1OCc1ccccc1 | 92.4%
53 | O=C(Nc1cccc(Cl)c1)c1cc([N+](=O)[O-])ccc1O | 34%
54 | O=C(CNC(=O)c1cccc2ccccc12)Nc1ccccc1Oc1ccccc1 | 15.5%
55 | Nc1cccc2c1CN(C1CCC(=O)NC1=O)C2=O (stereo not drawn) | 99.8%
56 | Nc1ccc(S(=O)(=O)c2ccc(Cl)cc2)cc1 | 95.6%
57 | CNC(=O)c1cc(Oc2ccc3c(c2)sc2nc(-c4ccc(Cl)cc4)cn23)ccn1 | 87.4%
58 | Cc1cc(C)c2c(=O)[nH]c(SCC(=O)Nc3cccc(S(=O)(=O)N(C)C)c3)nc2n1 | 101%
59 | CSc1ccccc1C#C/C=C\C#Cc1ccccc1N1CCCC1=O | 30.8%

Row | Compound | growth
60 | O=S(=O)(NCCCNc1cc(-c2cn(-c3ccccc3)nc2-c2cccc(O)c2)ccn1)c1ccc(Cl)cc1 | 3.96% (active)
61 | CC(=O)Oc1cccc(OC(C)=O)c1OC(C)=O | 95.2%
62 | C=C1C(=O)O[C@H]2[C@H]1CC/C(COC(=O)NCCc1ccc(Br)cc1)=C\CC[C@@]1(C)O[C@@H]21 | -68.2% (active)
63 | O=S=Nc1ccc([N+](=O)[O-])cc1 | 71.2%
64 | COc1ccc(N=C2NN=C(c3ccc(F)cc3)CS2)cc1OC | 85.5%
65 | NC(C(=O)O)C(O)c1ccc(OCc2ccccc2)c(OCc2ccccc2)c1 (stereo not drawn) | 99.1%
66 | CC/C=C\C[C@H]1C/C=C2/C(=O)C(Cl)=C[C@@H]2C/C=C\CCCC(=O)O1 | -91.4% (active)
67 | Cc1sc2nc(CSc3nnc(-c4ccco4)o3)[nH]c(=O)c2c1C | 99.2%
68 | O=S(=O)(NCCCNc1cc(-c2cn(-c3ccccc3)nc2-c2cccc(O)c2)ccn1)c1cccc2ccccc12 | 10.3%
69 | CN(C)c1nc(N)c(N=O)c(N)n1 | 99.1%
70 | O=C1NC(Cc2c[nH]c3ccccc23)C(=O)N1Cc1ccc(Cl)cc1 (stereo not drawn) | 89.1%
71 | COC(=O)c1ccc(C)cc1 | 99.5%
72 | COC(=O)CCCCCN=Cc1c(O)c(O)c(C(C)C)c2cc(C)c(-c3c(C)cc4c(C(C)C)c(O)c(O)c(C=NCCCCCC(=O)OC)c4c3O)c(O)c12 | 13.7%
73 | O=S(=O)(NCCCNc1nccc(-c2c(-c3ccc(F)c(O)c3)nc3sccn23)n1)c1ccc(Cl)cc1 | 45.5%
74 | COc1ncc(-c2ccc3ncnc(Nc4cccc(Cl)c4)c3c2)cc1N(S(C)(=O)=O)S(C)(=O)=O | 63.7%
75 | CC(Br)C(O)c1cc2c(cc1Br)OCO2 (stereo not drawn) | 93.2%
76 | O=S(=O)(NCCCNc1cc(-c2cn(-c3ccccc3)nc2-c2cccc(O)c2)ccn1)c1ccc(Br)cc1 | -29.5% (active)
77 | COc1ccc2c(c1)NC(=O)CN2c1nc(C)nc2ccccc12 | 22%
78 | NC(=O)c1c(NC(=O)c2ccc3c(c2)OCO3)sc2c1CCC(=O)C2 | 15%
